# Data: PubChem BioAssay (Tox21)
# Inconclusive results are not listed. Unmarked numbers belong to inactive results. The call rests on the fitted dose curve; in most records, active means well fitted cell-killing curve with a large enough effect in the repeat runs; inconclusive means weak or mixed curves, or effect the other way; inactive means flat fitted curve, though single readings scatter.
# Test: qHTS RealTime-Glo MT Cell Viability Assay in HepG2 cells - 0 hour (AID 1224889); further: nearly all actives have a fitted effect of over 50% in size
# Conditions: RealTime-Glo luminescence; series mostly up to 76.8 µM; activity change, negative = cytotoxicity: at the top concentration
# Procedure, shortened: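 HepG2 suspension premixed with RealTime-Glo reagents is plated at 600 cells per well and left 5 h at 37 C/5% CO2. Compounds in DMSO then go in, and bioluminescence reflecting viable cell number is recorded over 40 h.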
# On the % scale 0 is the no-effect control and ±100 the full control effect.
row,Compound,"activity change, negative = cytotoxicity"
1,Oc1ccc(Oc2ccccc2)cc1,12.7%
2,C=C[Si](OCC)(OCC)OCC,-0.151%
3,O=[N+]([O-])c1ccccc1CCO,0.816%
4,O=C(Cl)c1cc(Cl)cc(Cl)c1,-5.02%
5,CCC1=C(C)CN(C(=O)NCCc2ccc(S(=O)(=O)NC(=O)NC3CCC(C)CC3)cc2)C1=O (configuration not stated),-3.68% [at 35.3 µM]
6,CCCCCC1CCC(=O)O1 (configuration not stated),10.7%
7,CCOc1cc(OCC)c(C(C)=O)cc1OCC,-1.3%
